Data on 42 compounds can be found in PubChem BioAssay AID651548 (Broad Institute, 2012).

In all, about 57,000 compounds went through this assay and about 200 (0.35%) were called active. Shown is part of a subset that was picked to be rich in actives. Unmarked numbers belong to inactive results.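 Rule for the calls: active = mean inhibition of replicates at least 50% and every single replicate also reaching 50%; inconclusive = mean inhibition at least 50% but some replicate falls below 50%; inactive = mean inhibition under 50%.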

A word on the inhibition: it is the relative decrease from the control value, in per cent.

In the assay the target is Histone-lysine N-methyltransferase EZH2 (Homo sapiens) (UniProt Q15910). The experiment in a line: EZH2/PRC2 methyltransferase inhibitors, primary screen, biochemical, DELFIA time-resolved fluorescence, single point (AID 651548).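 Note: dimethyl H3K27 on biotinylated H3 21-44 peptide detected by antibody; plate controls were median neutral control wells for no effect and median positive control wells for full effect.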 Conditions: PRC2 H3K27 methylation, DELFIA TRF, 1 h; at 12.5 µM; active compounds read high.
Sequence of Histone-lysine N-methyltransferase EZH2 (Homo sapiens) (Q15910 whole entry, looked up): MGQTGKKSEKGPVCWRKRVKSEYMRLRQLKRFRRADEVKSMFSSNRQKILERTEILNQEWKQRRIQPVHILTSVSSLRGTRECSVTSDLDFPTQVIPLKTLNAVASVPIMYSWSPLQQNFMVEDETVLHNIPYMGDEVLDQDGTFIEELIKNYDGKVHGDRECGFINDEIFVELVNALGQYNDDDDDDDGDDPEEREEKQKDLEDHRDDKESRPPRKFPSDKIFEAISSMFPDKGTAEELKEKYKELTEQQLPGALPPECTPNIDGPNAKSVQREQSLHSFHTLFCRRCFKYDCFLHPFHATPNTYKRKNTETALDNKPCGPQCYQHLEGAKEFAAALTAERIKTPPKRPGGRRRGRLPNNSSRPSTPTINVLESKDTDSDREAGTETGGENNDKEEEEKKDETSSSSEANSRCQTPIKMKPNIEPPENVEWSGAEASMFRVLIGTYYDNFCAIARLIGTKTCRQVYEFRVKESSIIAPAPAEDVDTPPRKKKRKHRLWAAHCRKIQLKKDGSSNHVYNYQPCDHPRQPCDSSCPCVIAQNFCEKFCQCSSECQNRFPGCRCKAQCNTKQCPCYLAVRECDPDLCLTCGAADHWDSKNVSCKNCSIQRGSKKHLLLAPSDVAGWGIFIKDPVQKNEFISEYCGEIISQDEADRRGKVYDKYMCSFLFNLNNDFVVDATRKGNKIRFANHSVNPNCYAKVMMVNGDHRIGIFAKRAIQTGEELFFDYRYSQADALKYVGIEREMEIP
For the compound `C[C@@H]1CN([C@@H](C)CO)S(=O)(=O)c2ccc(C3=CCCCC3)cc2O[C@@H]1CN(C)C(=O)CN(C)C`, the inhibition is -15.1%.
In the case of `CO[C@@H]1CN(C)C(=O)c2cc(NC(=O)C3CCOCC3)ccc2OC[C@@H](C)NC[C@@H]1C` it was 5.55%; in that of `O=C(N[C@H]1CC[C@@H](CCNS(=O)(=O)c2cccc(Cl)c2)O[C@@H]1CO)c1ccncc1`, 4.59%; in that of `CO[C@@H]1CN(C)C(=O)c2cc(NC(=O)Nc3ccc4c(c3)OCO4)ccc2OC[C@@H](C)NC[C@@H]1C`, 3.91%.
Then `CCC(=O)N(C)C[C@H]1Oc2cc(C#CC3CC3)ccc2S(=O)(=O)N([C@H](C)CO)C[C@H]1C`, with -6.49%.
Then `C[C@@H]1CN([C@H](C)CO)S(=O)(=O)c2ccc(C#Cc3ccccc3F)cc2O[C@@H]1CN(C)C(=O)c1ccc2c(c1)OCO2`, with -7.72%; and `O=C(Nc1ccccc1)N[C@@H]1CC[C@H](CCn2cc(C3(O)CCCC3)nn2)O[C@@H]1CO`, with -9.38%; and `COc1cccc(S(=O)(=O)N[C@H]2C=C[C@@H](CC(=O)NCc3ccc(F)cc3)O[C@@H]2CO)c1`, with 13.3%.
On to `CCC(=O)N1C[C@H](C)[C@H](OC)CN(C)C(=O)c2ccc(NC(=O)c3cnccn3)cc2OC[C@@H]1C`, for which the inhibition was 10.3%.
In the case of `CC(C)NC(=O)N[C@@H]1CC[C@H](CCn2cc(-c3ccccc3)nn2)O[C@H]1CO` it was 6.84%; in that of `C[C@@H]1CN([C@@H](C)CO)C(=O)c2cc(-c3cccnc3)cnc2O[C@H]1CN(C)Cc1ccc(-c2ccccc2)cc1`, 7.86%; in that of `COc1cccc(-c2cnc3c(c2)C(=O)N([C@@H](C)CO)C[C@H](C)[C@H](CN(C)C(C)=O)O3)c1`, 1.62%.
In the case of `O=C(C[C@@H]1CC[C@@H](NC(=O)c2ccc3c(c2)OCO3)[C@H](CO)O1)NCc1ccc(F)cc1` it was -0.86%; in that of `COc1ccc(CN2C[C@@H](C)[C@H](OC)CN(C)C(=O)c3cc(NC(C)=O)ccc3OC[C@@H]2C)cc1`, -2.6%; in that of `O=C(C[C@@H]1C[C@H]2c3cc(NC(=O)CC4CC4)ccc3O[C@H]2[C@@H](CO)O1)NCc1ccc2c(c1)OCO2`, -6.28%.
Then `C[C@@H]1CN([C@@H](C)CO)C(=O)c2cc(C#CC3CCCCC3)cnc2O[C@@H]1CN(C)Cc1cncnc1`, with -2.95%; and `O=C(C[C@H]1C=C[C@@H](NC(=O)c2ccc(F)cc2)[C@@H](CO)O1)NCCc1ccncc1`, with -4.57%; and `O=C(C[C@@H]1C=C[C@H](NC(=O)C2CCOCC2)[C@H](CO)O1)NCc1ccncc1`, with 7.09%.
`CN1CCN(C(=O)C[C@@H]2C[C@@H]3c4cc(NC(=O)c5ccc6c(c5)OCO6)ccc4O[C@@H]3[C@H](CO)O2)CC1`: the inhibition is -2.8%.
In the case of `CO[C@@H]1CN(C)C(=O)c2cc(NC(=O)c3ccccc3F)ccc2OC[C@H](C)N(C(C)=O)C[C@@H]1C` it was -5.74%.
In the case of `CCC(=O)Nc1ccc2c(c1)OC[C@@H](C)N(Cc1cncnc1)C[C@H](C)[C@@H](OC)CN(C)C2=O` it was -1.64%.
Then `CO[C@H]1CN(C)C(=O)c2cc(NS(=O)(=O)CC(F)(F)F)ccc2OC[C@H](C)N(C(=O)c2ccc3c(c2)OCO3)C[C@H]1C`, with 13%; and `C/C=C/c1ccc2c(c1)O[C@@H](CN(C)C(=O)NC1CCCC1)[C@@H](C)CN([C@H](C)CO)S2(=O)=O`, with 10.7%.
For `O=C(C[C@H]1C=C[C@H](NC(=O)c2cccc(F)c2)[C@@H](CO)O1)NCc1ccc(Oc2ccccc2)cc1`, the inhibition was -0.132%.
In the case of `C/C=C1/[C@H](O[C@@H]2O[C@H](CO)[C@@H](O)[C@H](O)[C@H]2O)OC=C2C(=O)O[C@@H]3C[C@@H](C(C)CO)[C@H](COC(=O)C[C@H]21)[C@H]3C` (some centres not stated) it was -12.8%.
In the case of `O=C(C[C@@H]1C=C[C@@H](NC(=O)C2CC2)[C@H](CO)O1)NCCCN1CCOCC1` it was -1.42%; in that of `C[C@@H]1CN([C@H](C)CO)S(=O)(=O)c2ccc(-c3ccccc3)cc2O[C@H]1CN(C)C(=O)C1CCC1`, -4.42%; in that of `O=C(N[C@@H]1CC[C@@H](CC(=O)N2CCc3ccccc3C2)O[C@@H]1CO)C1CCOCC1`, -3.58%.
Then `O=C(CCN1CCCCC1)N[C@H]1CC[C@H](CCNS(=O)(=O)c2ccc(F)cc2)O[C@@H]1CO`, with 4.74%.
As to `O=C(CN1CCOCC1)N[C@@H]1CC[C@@H](CCn2cc(C3CCCCC3)nn2)O[C@@H]1CO`, the inhibition was 3.73%.
In the case of `CCCC(=O)Nc1ccc2c(c1)C(=O)N(C)C[C@@H](OC)[C@@H](C)CN(C(=O)CC)[C@H](C)CO2` it was 8.4%; in that of `O=C(NCC[C@@H]1CC[C@@H](NC(=O)C2CCCC2)[C@H](CO)O1)c1cnccn1`, -12%; in that of `O=C(N[C@H]1CC[C@H](CCNS(=O)(=O)c2ccc(F)cc2)O[C@H]1CO)C1CCCC1`, -3.3%.
Then `CO[C@@H](CN(C)C(=O)c1ccc2c(c1)OCO2)[C@@H](C)CN([C@H](C)CO)S(=O)(=O)c1ccccc1`, with -0.585%; and `O=C(C[C@@H]1C[C@@H]2c3cc(NC(=O)NC4CCCC4)ccc3O[C@@H]2[C@H](CO)O1)NCC(F)(F)F`, with 3.2%; and `COC(=O)[C@H](Cc1ccc(N=[N+]=[N-])cc1)N1CC2=C[C@@H](C3CC3)n3c(=O)n(C)c(=O)n3[C@H]2[C@@H]1[C@@H](O)Cc1ccccc1`, with 1.09%.
Take `O=C(CCCCCCC(=O)Nc1ccccc1O)N/N=C/c1ccc(C(F)(F)F)cc1`: the inhibition was -17.5%.
Then `O=C(C[C@H]1CC[C@H](NC(=O)Nc2ccccc2F)[C@@H](CO)O1)NCc1ccccc1`, with 4.86%; and `O=C(C[C@H]1C[C@H]2c3cc(NC(=O)CC4CC4)ccc3O[C@H]2[C@H](CO)O1)NCc1ccccc1`, with -28.9%; and `O=C(C[C@@H]1CC[C@H](NC(=O)Nc2ccc(F)cc2)[C@H](CO)O1)NCc1ccccn1`, with -0.96%.
With `COCCNC(=O)C[C@H]1CC[C@H](NS(=O)(=O)c2ccc(C)cc2)[C@@H](CO)O1`, the inhibition was -9.8%.
In the case of `COc1ccc(C(=O)Nc2ccc3c(c2)OC[C@H](C)N(C(C)=O)C[C@@H](C)[C@@H](OC)CN(C)C3=O)cc1` it was -11.8%.
